This passage reports outcome and AC50 results from PubChem BioAssay (EPA / NIEHS).

Inconclusive results are not listed. The source made the active and inactive calls. How the source made its calls, unless noted: active means hit-call score of the fitted dose curve at least 0.9, where 1 is the maximum; inactive means score below 0.9.

The target in experiment [1] is rat Gamma-Aminobutyric Acid Type A Receptor BDZ, alpha 6 site (GABARa6), Gabra6 (gene 29708) (UniProt P30191). Nature of the experiment: NVS_LGIC_rGABARa6: NovaScreen (NVS) Ligand-Gated Ion Channel Assay for rat Gamma-Aminobutyric Acid Type A Receptor BDZ, alpha 6 site (GABARa6) (AID 2283339; active means hit-call score of the fitted dose curve at least 0.9, where 1 is the maximum). The essentials:
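Rat cerebellar membranes; radioligand binding, filtration and scintillation counting, read 1 h after dosing. Single-concentration duplicate screen at 25 uM, then concentration-response up to 50 uM for actives; loss of signal fitted versus DMSO baseline.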

Another experiment has as its target PGR (gene 5241) (UniProt P06401). Put plainly: NVS_NR_hPR: NovaScreen (NVS) Nuclear Receptor Binding Assay for human Progestron Receptor (PR) (AID 2283360; active means hit-call score of the fitted dose curve at least 0.9, where 1 is the maximum;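 further: active means loss of bound radioligand signal versus DMSO baseline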). The essentials:
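Radioligand competition binding on receptor extracted from T47D cells, read by scintillation counting 18 h after dosing. Loss of signal versus DMSO; primary screen in duplicate at 25 uM, actives followed in concentration series.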

A short description of experiment [2]: CEETOX_H295R_11DCORT_noMTC: CeeTox H295R High-throughput Steroidogenesis Assay for 11-Deoxycortisol (11DCORT), maximum tolerated concentration (MTC) filtered results only (AID 2283911). The following applies: actives raise or lower the signal. The essentials: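 Forskolin-primed (10 uM, 48 h) H295R adrenal cells are dosed for 48 h at 0.1% DMSO; medium 11-deoxycortisol is quantified by LC-MS/MS against a 7-point standard curve, with activity fitted in both directions versus DMSO.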

Experiment [3] in a line: CEETOX_H295R_OHPREG_noMTC: CeeTox H295R High-throughput Steroidogenesis Assay for OH-Pregnenolone (OHPREG), maximum tolerated concentration (MTC) filtered results only (AID 2283912). The following applies: actives raise or lower the signal. The essentials:
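Steroidogenesis in H295R cells (OECD 456, modified): after 48 h forskolin priming and 48 h chemical treatment, secreted 17alpha-hydroxypregnenolone is measured by HPLC-MS/MS. Activity is fitted in both directions against DMSO; concentrations are not filtered by MTT-based MTC.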

Experiment [4] in a line: CEETOX_H295R_OHPROG_noMTC: CeeTox H295R High-throughput Steroidogenesis Assay for OH-Progesterone (OHPROG), maximum tolerated concentration (MTC) filtered results only (AID 2283914). The following applies: actives raise or lower the signal. The procedure, abridged: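 Forskolin 10 uM, 48 h prestim → test cmpd in DMSO (0.1% final), 48 h → medium MTBE extraction → LC-MS/MS quant of 17alpha-OH-progesterone. Bidirectional fit vs DMSO; no MTT-based MTC filtering.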

The nature of experiment [5]: CEETOX_H295R_ANDR_noMTC: CeeTox H295R High-throughput Steroidogenesis Assay for Androstenedione (ANDR), maximum tolerated concentration (MTC) filtered results only (AID 2283915). The following applies: actives raise or lower the signal. The essentials: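 H295R cells, passage 10 or below, prestimulated 48 h with 10 uM forskolin, then exposed 48 h to chemical in 0.1% DMSO. Medium androstenedione extracted with MTBE, quantified by HPLC-MS/MS; concentrations not MTC-filtered; bidirectional fit versus DMSO.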

The nature of experiment [6]: CEETOX_H295R_CORTISOL_noMTC: CeeTox H295R High-throughput Steroidogenesis Assay for Cortisol, maximum tolerated concentration (MTC) filtered results only (AID 2283916). The following applies: actives raise or lower the signal. The procedure, abridged: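 Cortisol secretion measured by LC-MS/MS after 48 h chemical treatment (final 0.1% DMSO) of forskolin-primed (10 uM, 48 h) H295R cells; gain or loss fitted relative to DMSO, without maximum-tolerated-concentration filtering.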

Experiment [7] is described as follows: CEETOX_H295R_CORTIC_noMTC: CeeTox H295R High-throughput Steroidogenesis Assay for Corticosterone (CORTIC), maximum tolerated concentration (MTC) filtered results only (AID 2283917). The following applies: actives raise or lower the signal. The essentials:
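Following OECD 456 with minor changes, H295R cultures received 10 uM forskolin for 48 h, then test chemical at 0.1% DMSO for 48 h. Media steroids were extracted and measured by LC-MS/MS.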

Experiment [8] can be described thus: CEETOX_H295R_DOC_noMTC: CeeTox H295R High-throughput Steroidogenesis Assay for DOC, maximum tolerated concentration (MTC) filtered results only (AID 2283918). The following applies: actives raise or lower the signal. The procedure, abridged: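 11-Deoxycorticosterone secreted by human adrenal H295R cells quantified by HPLC-MS/MS after 48 h chemical exposure (0.1% DMSO), following 48 h 10 uM forskolin prestimulation. Concentrations not filtered by MTT-derived MTC; bidirectional fitting.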

Experiment [9] can be described thus: CEETOX_H295R_PROG_noMTC: CeeTox H295R High-throughput Steroidogenesis Assay for Progesterone (PROG), maximum tolerated concentration (MTC) filtered results only (AID 2283920). The following applies: actives raise or lower the signal. The procedure, abridged:
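H295R cells; forskolin 10 uM x 48 h prestim; test cpd 48 h, 0.1% DMSO final; media progesterone via LC-MS/MS; bidirectional fit vs DMSO; no MTT-based MTC filter applied.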

A short description of experiment [10]: CEETOX_H295R_TESTO_noMTC: CeeTox H295R High-throughput Steroidogenesis Assay for Testosterone (TESTO), maximum tolerated concentration (MTC) filtered results only (AID 2283924). The following applies: actives raise or lower the signal. The procedure, abridged: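 H295R cells prestimulated 48 h with 10 uM forskolin, then exposed 48 h to chemicals in 0.1% DMSO final. Testosterone in medium quantified by MTBE extraction and HPLC-MS/MS; bidirectional fit versus DMSO, concentrations […] filtered by MTT-based maximum tolerated concentration.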

Experiment [11] deals with Estrogen receptor (Homo sapiens) (UniProt P03372). Put plainly: CCTE_Deisenroth_AIME_384WELL_LUC_Active: CCTE's 384-well Estrogen Receptor Transactivation Assay with AIME metabolic competence (ERTA luciferase; metabolism positive), Deisenroth Lab (AID 2284030; active means hit-call score of the fitted dose curve at least 0.9, where 1 is the maximum). The procedure, abridged: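 Estrogenic luciferase signal in VM7Luc4E2 cells is measured at 24 hour, after chemicals have been preconditioned 2 hours with PB/BNF-induced rat hepatic S9 in alginate. Gain of signal is fitted relative to 17beta-estradiol, across 0.002 - 200 uM.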
Sequence of Estrogen receptor (Homo sapiens) (P03372 whole entry, looked up): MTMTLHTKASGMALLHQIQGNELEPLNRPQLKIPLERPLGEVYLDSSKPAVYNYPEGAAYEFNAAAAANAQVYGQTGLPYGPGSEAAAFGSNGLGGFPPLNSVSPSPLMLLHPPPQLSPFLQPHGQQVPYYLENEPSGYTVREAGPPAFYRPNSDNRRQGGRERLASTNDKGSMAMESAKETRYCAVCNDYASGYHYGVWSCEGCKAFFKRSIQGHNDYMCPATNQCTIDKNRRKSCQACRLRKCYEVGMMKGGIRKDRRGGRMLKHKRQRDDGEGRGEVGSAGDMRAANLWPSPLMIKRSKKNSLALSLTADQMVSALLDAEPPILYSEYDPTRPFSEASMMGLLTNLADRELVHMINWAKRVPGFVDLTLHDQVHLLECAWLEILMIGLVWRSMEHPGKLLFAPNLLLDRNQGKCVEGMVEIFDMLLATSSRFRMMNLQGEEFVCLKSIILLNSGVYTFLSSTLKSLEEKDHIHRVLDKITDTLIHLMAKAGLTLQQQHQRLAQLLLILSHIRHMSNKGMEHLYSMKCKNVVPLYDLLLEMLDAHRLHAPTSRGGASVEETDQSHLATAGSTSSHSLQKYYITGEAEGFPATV

Experiment [12] shares this target. Put plainly: CCTE_Deisenroth_AIME_384WELL_LUC_Inactive: CCTE's 384-well Estrogen Receptor Transactivation Assay without AIME metabolic competence (ERTA luciferase; metabolism negative), Deisenroth Lab (AID 2284038; active means hit-call score of the fitted dose curve at least 0.9, where 1 is the maximum;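 further: VM7Luc4E2 breast cells given medium preincubated 2 h with S9-free microspheres; hits raise estrogen receptor luciferase signal so potencies reflect agonists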). The essentials: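 Chemicals (10-point series, 0.002 - 200 uM) were incubated 2 hours with alginate-water microsphere lids lacking S9, then the conditioned medium was transferred to VM7Luc4E2 breast cells for 24 hour. Luciferase induction was read by bioluminescence, fitted upward relative to 17beta-estradiol.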

Experiment [13] has the same target. Put plainly: CCTE_Deisenroth_AIME_384WELL_LUC_Shift: CCTE's 384-well Estrogen Receptor Transactivation Assay with AIME metabolic competence data shift (ERTA luciferase; difference in metabolism positive and negative), Deisenroth Lab (AID 2284041).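 Further: shift is response with S9 minus without S9 so positive means metabolism raised ER signal.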 The procedure, abridged:
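Test chemicals (0.002–200 uM, 10-point) were pre-incubated 2 h with alginate microspheres containing phenobarbital/beta-naphthoflavone-induced male Sprague Dawley rat liver S9 or water, then medium was transferred to VM7Luc4E2 cells for 24 h luciferase readout; shift = S9-positive minus S9-negative normalized response.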

The target in experiment [14] is human Phosphodiesterase 10 (PDE10), PDE10A (gene 10846) (UniProt Q9Y233). Put plainly: NVS_ENZ_hPDE10: NovaScreen (NVS) Enzymatic Assay for human Phosphodiesterase 10 (PDE10) (AID 2283195; active means hit-call score of the fitted dose curve at least 0.9, where 1 is the maximum). The essentials:
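PDE10A, cell-free; 1 h incubation; fluorescence intensity + electrophoretic mobility shift separating substrate/product; DMSO = baseline; 25 uM duplicate primary, CRC up to 50 uM.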

Experiment [15] concerns the target human Phosphatase and Tensin Homolog (PTEN), PTEN (gene 5728) (UniProt P60484). Put plainly: NVS_ENZ_hPTEN: NovaScreen (NVS) Enzymatic Assay for human Phosphatase and Tensin Homolog (PTEN) (AID 2283203; active means hit-call score of the fitted dose curve at least 0.9, where 1 is the maximum). The procedure, abridged: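 Cell-free recombinant human PTEN with fluorescent substrate; product separated by electrophoretic mobility shift and read by fluorescence 1 h after dosing. Primary screen in duplicate at 25 uM, actives followed in concentration series versus DMSO.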

The target in experiment [16] is Estrogen receptor (Homo sapiens) + Estrogen receptor beta (Homo sapiens) (UniProt P03372+Q92731). Nature of the experiment: OT_ER_ERaERb_0480: Odyssey Thera (OT) 8-hour HEK293T Protein-Complementation Assay for Estrogen Receptor-alpha/-beta Heterodimer (AID 2283352; active means hit-call score of the fitted dose curve at least 0.9, where 1 is the maximum). The essentials:
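Human HEK293T cells were treated for 8 hours and receptor heterodimerisation was detected through reconstitution of a fluorescent reporter split between ER-alpha and ER-beta ligand-binding domains. Activity was analysed as gain of signal against DMSO.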

Experiment [17] addresses Androgen Receptor/SRC-1 Co-activator, AR (gene 367) (UniProt P10275). Put plainly: OT_AR_ARSRC1_0960: Odyssey Thera (OT) 16-hour HEK293T Protein-Complementation Assay for Androgen Receptor/SRC-1 Co-activator (AID 2283353; active means hit-call score of the fitted dose curve at least 0.9, where 1 is the maximum;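 further: actives raise the signal above DMSO so potency reflects increased AR and SRC-1 complex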). The procedure, abridged:
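Interaction of AR with SRC-1 was followed by YFP fragment complementation in HEK293T cells after 16 h of dosing. Gain of nuclear-over-cytoplasmic 488 nm fluorescence against DMSO controls defined activity.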

The target is the same in experiment [18]. Put plainly: OT_AR_ARSRC1_0480: Odyssey Thera (OT) 8-hour HEK293T Protein-Complementation Assay for Androgen Receptor/SRC-1 Co-activator (AID 2283354; active means hit-call score of the fitted dose curve at least 0.9, where 1 is the maximum;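 further: hits raise the complementation signal above DMSO so AC50 marks enhancers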). The essentials: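 Measures AR/SRC-1 binding by Venus YFP fragment complementation in HEK293T stable lines at 8 h post-dose. Imaging quantifies the 488nm nucleus/cytoplasm ratio in ≥400 cells; DMSO defines baseline.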

For experiment [19], the target named is Agonist Androgen Response Element (ARE), AR (gene 367) (UniProt P10275). Nature of the experiment: OT_AR_ARELUC_AG_1440: Odyssey Thera (OT) 24-hour CHO-K1 Luciferase Assay for Agonist Androgen Response Element (ARE) (AID 2283379; active means hit-call score of the fitted dose curve at least 0.9, where 1 is the maximum). The procedure, abridged: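 Agonist mode, 24 h exposure in CHO-K1 ARE-luciferase cells; values reflect luminescence induction over vehicle.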
Sequence of Agonist Androgen Response Element (ARE), AR (gene 367) (P10275 whole entry, looked up): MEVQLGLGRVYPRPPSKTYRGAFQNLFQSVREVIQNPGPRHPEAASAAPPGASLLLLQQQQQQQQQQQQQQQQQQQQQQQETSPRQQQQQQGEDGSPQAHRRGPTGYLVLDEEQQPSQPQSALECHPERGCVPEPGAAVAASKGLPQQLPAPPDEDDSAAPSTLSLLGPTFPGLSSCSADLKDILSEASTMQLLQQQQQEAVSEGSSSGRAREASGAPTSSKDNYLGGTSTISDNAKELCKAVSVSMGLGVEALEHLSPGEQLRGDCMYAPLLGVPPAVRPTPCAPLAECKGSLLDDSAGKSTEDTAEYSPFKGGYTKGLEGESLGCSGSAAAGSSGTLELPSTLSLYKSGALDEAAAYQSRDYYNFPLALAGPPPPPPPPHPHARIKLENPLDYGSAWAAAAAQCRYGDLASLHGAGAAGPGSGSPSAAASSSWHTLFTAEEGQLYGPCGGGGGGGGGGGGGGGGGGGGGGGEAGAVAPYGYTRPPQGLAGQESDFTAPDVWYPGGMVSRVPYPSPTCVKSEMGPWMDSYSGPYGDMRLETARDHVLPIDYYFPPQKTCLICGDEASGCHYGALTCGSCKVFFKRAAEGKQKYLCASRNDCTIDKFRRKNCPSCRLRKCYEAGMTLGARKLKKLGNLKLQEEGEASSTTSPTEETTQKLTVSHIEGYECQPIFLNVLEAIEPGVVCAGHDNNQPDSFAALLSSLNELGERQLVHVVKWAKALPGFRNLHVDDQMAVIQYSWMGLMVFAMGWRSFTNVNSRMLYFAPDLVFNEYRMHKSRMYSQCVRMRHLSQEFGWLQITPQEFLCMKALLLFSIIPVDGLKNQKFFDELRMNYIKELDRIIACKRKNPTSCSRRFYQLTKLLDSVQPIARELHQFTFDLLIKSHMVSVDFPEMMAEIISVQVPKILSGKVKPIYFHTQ

Sequence of Androgen Receptor/SRC-1 Co-activator, AR (gene 367) (P10275 whole entry, looked up, the tested form may be a part): as the sequence (P10275 whole entry, looked up) above
Sequence of Estrogen receptor (Homo sapiens) + Estrogen receptor beta (Homo sapiens) (P03372 whole entry, looked up, the tested form may be a part): as the sequence (P03372 whole entry, looked up) above
Sequence of Estrogen receptor (Homo sapiens) + Estrogen receptor beta (Homo sapiens) (Q92731 whole entry, looked up, the tested form may be a part): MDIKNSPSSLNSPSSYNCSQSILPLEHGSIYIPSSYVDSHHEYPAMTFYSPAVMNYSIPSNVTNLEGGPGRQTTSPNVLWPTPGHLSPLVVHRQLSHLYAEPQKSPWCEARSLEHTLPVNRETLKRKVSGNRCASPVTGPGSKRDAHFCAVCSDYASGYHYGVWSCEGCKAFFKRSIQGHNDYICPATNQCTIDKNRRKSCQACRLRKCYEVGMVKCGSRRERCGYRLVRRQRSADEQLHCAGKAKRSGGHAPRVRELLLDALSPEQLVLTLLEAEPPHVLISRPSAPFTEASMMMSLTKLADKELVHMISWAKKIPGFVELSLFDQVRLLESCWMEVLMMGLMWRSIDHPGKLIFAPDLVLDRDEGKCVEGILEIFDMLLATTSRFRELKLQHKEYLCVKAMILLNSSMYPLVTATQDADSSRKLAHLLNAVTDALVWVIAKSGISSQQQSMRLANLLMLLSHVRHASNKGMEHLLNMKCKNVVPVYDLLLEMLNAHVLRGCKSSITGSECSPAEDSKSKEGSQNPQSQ
Sequence of human Phosphatase and Tensin Homolog (PTEN), PTEN (gene 5728) (P60484 whole entry, looked up): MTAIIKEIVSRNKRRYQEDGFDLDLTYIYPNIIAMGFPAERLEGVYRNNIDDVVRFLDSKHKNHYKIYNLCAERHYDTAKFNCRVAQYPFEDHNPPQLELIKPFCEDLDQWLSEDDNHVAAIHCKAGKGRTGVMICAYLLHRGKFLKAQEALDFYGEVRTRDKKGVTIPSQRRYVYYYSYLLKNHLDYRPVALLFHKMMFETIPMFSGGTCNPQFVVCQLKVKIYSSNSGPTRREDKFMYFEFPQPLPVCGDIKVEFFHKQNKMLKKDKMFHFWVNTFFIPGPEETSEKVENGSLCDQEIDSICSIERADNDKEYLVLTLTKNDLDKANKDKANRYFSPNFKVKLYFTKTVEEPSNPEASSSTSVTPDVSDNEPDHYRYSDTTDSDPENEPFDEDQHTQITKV
Sequence of PGR (gene 5241) (P06401 whole entry, looked up): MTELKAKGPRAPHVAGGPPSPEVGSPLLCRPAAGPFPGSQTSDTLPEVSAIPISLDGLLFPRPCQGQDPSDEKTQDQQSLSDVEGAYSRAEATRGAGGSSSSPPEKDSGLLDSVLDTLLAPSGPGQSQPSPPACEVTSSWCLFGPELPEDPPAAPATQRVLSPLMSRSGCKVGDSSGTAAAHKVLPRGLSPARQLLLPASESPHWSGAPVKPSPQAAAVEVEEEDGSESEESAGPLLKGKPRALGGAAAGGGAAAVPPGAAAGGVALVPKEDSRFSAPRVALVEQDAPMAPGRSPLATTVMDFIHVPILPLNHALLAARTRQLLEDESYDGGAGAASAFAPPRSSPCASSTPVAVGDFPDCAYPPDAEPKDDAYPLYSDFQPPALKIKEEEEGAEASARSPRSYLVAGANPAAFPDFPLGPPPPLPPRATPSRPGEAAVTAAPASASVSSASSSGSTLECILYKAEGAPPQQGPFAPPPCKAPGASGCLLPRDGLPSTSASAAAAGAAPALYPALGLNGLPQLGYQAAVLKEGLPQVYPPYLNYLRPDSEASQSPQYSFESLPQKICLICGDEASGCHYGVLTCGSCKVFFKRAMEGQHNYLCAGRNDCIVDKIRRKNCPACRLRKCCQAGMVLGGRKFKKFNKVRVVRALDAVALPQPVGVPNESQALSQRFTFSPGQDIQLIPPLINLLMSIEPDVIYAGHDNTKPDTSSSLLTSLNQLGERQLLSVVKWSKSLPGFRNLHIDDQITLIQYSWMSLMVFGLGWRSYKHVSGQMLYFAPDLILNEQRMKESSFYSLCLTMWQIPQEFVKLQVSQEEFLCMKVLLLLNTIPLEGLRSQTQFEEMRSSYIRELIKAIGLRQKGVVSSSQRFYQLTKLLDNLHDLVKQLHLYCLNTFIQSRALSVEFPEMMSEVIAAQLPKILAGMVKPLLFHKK

As a reminder, the AC50 is the concentration at which the activity in the assay is half-maximal. Regarding `C[C@]12CC[C@H](O)C[C@H]1CC[C@@H]1[C@@H]2C[C@@H](O)[C@]2(C)[C@@H](C3=CC(=O)OC3)CC[C@]12O`, the result (in experiment [1]; with PGR (gene 5241)) was inactive. The concentration at half-maximal activity (AC50) in experiment [2] is 5.79 µM (active); in experiment [3], 1.28 µM (active); in [4], 5.47 µM (active); in experiment [5], 5.44 µM (active); in experiment [6] it was 4.34 µM (active); in experiment [7], 3.91 µM (active). The AC50 in experiment [8] was 10.8 µM (active); in [9] it was 10.7 µM (active); in experiment [10], 4.25 µM (active).

Take `CCCC=NO`: the call in experiment [11], in experiment [12] and in experiment [13] was inactive.

`CCCCCCCCCCCC#N`: the molecule was classed as inactive in experiment [14] and in experiment [15].

Take `c1ccc2c(c1)CCCC2`: the outcome in experiment [16], in experiment [17], in experiment [18] and in experiment [19] was inactive.
